# Reference: PubChem BioAssay (EPA / NIEHS)
# Where “and” joins values, the source holds several entries; their conditions need not be identical. Equal values may be shown once. Records with an inconclusive call do not appear. Some compounds were tested as several samples or in several runs, with calls that do not always agree. Calls of active or inactive are those of the source. The calls were made as follows: active = hit-call score of the fitted dose curve at least 0.9, where 1 is the maximum; inconclusive = response in the unintended direction; inactive = score below 0.9.
# Assays:
# [1] = ATG_M_06_XSP2: Attagene TRANS-FACTORIAL Multi-Species (XSP2) HepG2 Assay for M06 Transcription Factor (Internal Marker) (AID 2283811);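 also: internal background marker reporter mRNA measured by RT-PCR and capillary electrophoresis; hits are increases in signal above the DMSO baseline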
# How it was run: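 Cells of the human liver line HepG2 carried transfected reporter transcription units and were treated for 24 h. Induced reporter transcripts were detected by fluorescence after RT-PCR and capillary electrophoresis, with activity fitted in the gain direction against DMSO.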
# [2] = tested on: turtle Estrogen Receptor (ERa), gene 101933533; test: ATG_trERa_XSP2: Attagene TRANS-FACTORIAL Multi-Species (XSP2) HepG2 Assay for turtle Estrogen Receptor (ERa) (AID 2283812);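 also: actives raise reporter signal above DMSO so AC50 reflects agonist activity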
# How it was run: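 Readout is reporter mRNA quantified by RT-PCR with capillary electrophoresis after 24 h compound exposure, increase relative to DMSO. Uses transiently transfected human HepG2 liver cells carrying a chimeric turtle ERa-Gal4 receptor driving GAL4-UAS reporters.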
# [3] = tested on: turtle Androgen Receptor (AR), gene 101947425; test: ATG_trAR_XSP2: Attagene TRANS-FACTORIAL Multi-Species (XSP2) HepG2 Assay for turtle Androgen Receptor (AR) (AID 2283815);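 as to AC50: potency for gain of reporter signal meaning activation above DMSO baseline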
# Procedure: ATG_XSP2_multi-species_TRANS is a cell-based, multiplexed assay created by modifying the existing Attagene TRANS-FACTORIAL system to include a panel of nuclear receptors from some or all the following species: human (Homo sapiens), mouse (Mus musculus), frog (Xenopus laevis), zebrafish (Danio rerio), chicken (Gallus gallus), and turtle (Chrysemys picta). The […] format uses HepG2, a human liver cell line, with measurements taken at 24 hours after chemical dosing in a 24-well plate. Xsp2 included 3 nM 6-alpha-fluorotestosterone and 1.5 nM norgestrel to stimulate the androgen receptor.ATG_trAR_XSP2 is one of 29 assay components measured or calculated from the ATG_XSP2_multi-species_TRANS assay. It is designed to make measurements of mRNA induction, a form of inducible reporter, as detected with fluorescence intensity signals by Reverse transcription polymerase chain reaction (RT-PCR) and Capillary electrophoresis technology.The assay endpoint ATG_trAR_XSP2 was analyzed in the positive analysis fitting direction relative to DMSO as the negative control and baseline of activity. […] Furthermore, this assay endpoint can be referred to as a primary readout, because this assay has produced multiple assay endpoints where this one serves a reporter gene function. […]
# Human liver HepG2 cells are transiently transfected with multiple reporter transcription units (MRTUs) in 6-well plates using FuGene 6 reagent (Roche; 3 ml FuGene/1 mg DNA). […] A major difference between the CIS and TRANS system is that in CIS activities of endogenous TFs are measured, whereas the TRANS assay evaluates changes in activities of exogenous, chimeric NR-Gal4 proteins. […] The fragments were purified using Qiaquick PCR columns (Qiagen), analyzed on an ABI 3130xL genetic analyzer (Applied Biosystems) with peak positions identified by using a set of X-rhodamine (ROX)-labeled MapMarker1000 molecular weight standards (BioVentures). […]
# [4] = molecular target: Estrogen receptor beta (Homo sapiens) (UniProt Q92731); test: ATG_hERb_XSP2: Attagene TRANS-FACTORIAL Multi-Species (XSP2) HepG2 Assay for human Estrogen Receptor (ERb) (AID 2283813);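 also: actives raise reporter mRNA above DMSO so AC50 reflects agonist induction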
# Sequence of Estrogen receptor beta (Homo sapiens) (Q92731 whole entry, looked up, the tested form may be a part): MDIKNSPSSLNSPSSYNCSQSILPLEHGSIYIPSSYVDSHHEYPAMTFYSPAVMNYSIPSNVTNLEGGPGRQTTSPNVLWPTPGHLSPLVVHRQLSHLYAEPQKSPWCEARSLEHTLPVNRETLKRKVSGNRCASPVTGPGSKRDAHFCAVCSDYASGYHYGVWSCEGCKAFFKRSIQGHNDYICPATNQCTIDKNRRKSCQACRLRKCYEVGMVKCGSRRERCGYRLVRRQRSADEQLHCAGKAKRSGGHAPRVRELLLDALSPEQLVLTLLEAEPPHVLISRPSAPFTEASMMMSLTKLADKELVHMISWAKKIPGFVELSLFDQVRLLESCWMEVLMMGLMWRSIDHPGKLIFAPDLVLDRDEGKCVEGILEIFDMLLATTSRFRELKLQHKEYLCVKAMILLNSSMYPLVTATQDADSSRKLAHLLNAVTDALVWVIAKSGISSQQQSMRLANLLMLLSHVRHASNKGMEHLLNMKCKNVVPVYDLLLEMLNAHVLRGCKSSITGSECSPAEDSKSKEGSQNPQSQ
# How it was run: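 Transient TRANS reporter system in HepG2: after 24 h of chemical, RNA is reverse-transcribed, reporter cDNA amplified, FAM-labelled and sized by capillary electrophoresis. Induction of the human ERb-Gal4 reporter is measured relative to DMSO.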
# [5] = molecular target: GAL4 Transcription Factor (Internal Marker), GAL4 (gene 855828) (UniProt P04386); test: ATG_GAL4_XSP2: Attagene TRANS-FACTORIAL Multi-Species (XSP2) HepG2 Assay for GAL4 Transcription Factor (Internal Marker) (AID 2283814);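 also: GAL4 reporter mRNA background control in MRTU transfected cells not a receptor target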
# Sequence of GAL4 Transcription Factor (Internal Marker), GAL4 (gene 855828) (P04386 whole entry, looked up, the tested form may be a part): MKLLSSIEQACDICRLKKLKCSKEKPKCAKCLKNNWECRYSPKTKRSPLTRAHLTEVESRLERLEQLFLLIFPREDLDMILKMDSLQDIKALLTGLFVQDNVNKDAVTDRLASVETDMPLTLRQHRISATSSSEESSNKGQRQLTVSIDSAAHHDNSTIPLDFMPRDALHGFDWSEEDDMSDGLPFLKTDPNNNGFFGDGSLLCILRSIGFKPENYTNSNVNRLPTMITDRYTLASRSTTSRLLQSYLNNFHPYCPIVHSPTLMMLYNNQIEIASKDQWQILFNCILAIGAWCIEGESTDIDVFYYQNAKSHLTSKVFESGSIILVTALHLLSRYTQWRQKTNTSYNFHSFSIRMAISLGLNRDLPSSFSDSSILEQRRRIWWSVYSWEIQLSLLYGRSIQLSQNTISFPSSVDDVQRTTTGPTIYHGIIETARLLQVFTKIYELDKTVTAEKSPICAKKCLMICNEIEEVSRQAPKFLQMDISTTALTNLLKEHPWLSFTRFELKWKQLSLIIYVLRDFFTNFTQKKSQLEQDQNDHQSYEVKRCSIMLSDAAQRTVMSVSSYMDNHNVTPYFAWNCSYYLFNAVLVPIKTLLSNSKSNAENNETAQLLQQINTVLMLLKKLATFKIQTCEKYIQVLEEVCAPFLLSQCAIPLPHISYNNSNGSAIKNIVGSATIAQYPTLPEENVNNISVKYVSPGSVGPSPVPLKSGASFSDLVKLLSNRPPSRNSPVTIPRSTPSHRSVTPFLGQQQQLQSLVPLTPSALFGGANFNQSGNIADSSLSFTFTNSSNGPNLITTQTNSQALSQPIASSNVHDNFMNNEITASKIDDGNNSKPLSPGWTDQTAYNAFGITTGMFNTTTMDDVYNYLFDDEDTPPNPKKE
# How it was run: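 Background-control readout: gain-of-signal fitted against DMSO. After 24 h exposure of transfected HepG2 (MRTU, GAL4-UAS reporters; 3 nM 6-alpha-fluorotestosterone, 1.5 nM norgestrel present), transcripts quantified by RT-PCR and capillary electrophoresis fluorescence.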
# [6] = molecular target: Nuclear receptor subfamily 1 group I member 2 (Mus musculus) (UniProt O54915); test: ATG_mPXR_XSP1: Attagene TRANS-FACTORIAL Multi-Species (XSP1) HepG2 Assay for mouse Pregnane X Receptor (PXR) (AID 2283803)
# Sequence of Nuclear receptor subfamily 1 group I member 2 (Mus musculus) (O54915 whole entry, looked up, the tested form may be a part): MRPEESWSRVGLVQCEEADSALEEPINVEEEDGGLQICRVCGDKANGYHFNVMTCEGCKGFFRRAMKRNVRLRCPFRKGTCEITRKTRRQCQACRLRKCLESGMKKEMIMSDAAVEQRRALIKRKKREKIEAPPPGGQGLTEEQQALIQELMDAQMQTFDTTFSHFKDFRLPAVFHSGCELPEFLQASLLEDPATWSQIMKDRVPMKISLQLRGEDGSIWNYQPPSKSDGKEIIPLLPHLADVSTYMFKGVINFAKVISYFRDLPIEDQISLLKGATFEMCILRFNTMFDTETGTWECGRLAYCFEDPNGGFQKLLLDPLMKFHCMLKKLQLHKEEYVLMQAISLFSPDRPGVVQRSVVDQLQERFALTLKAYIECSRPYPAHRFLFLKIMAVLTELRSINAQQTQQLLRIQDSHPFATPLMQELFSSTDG
# How it was run: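 Transiently transfected HepG2 cells expressing a receptor-Gal4 chimera drive a GAL4-UAS reporter; 3 nM 6-alpha-fluorotestosterone included. Reporter mRNA read 24 h post-dose by RT-PCR and capillary electrophoresis; gain of signal relative to DMSO.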
# [7] = molecular target: human Thyroid hormone Receptor alpha (TRa), THRA (gene 7067) (UniProt P10827); test: ATG_hTRa_XSP1: Attagene TRANS-FACTORIAL Multi-Species (XSP1) HepG2 Assay for human Thyroid hormone Receptor alpha (TRa) (AID 2283805)
# Sequence of human Thyroid hormone Receptor alpha (TRa), THRA (gene 7067) (P10827 whole entry, looked up, the tested form may be a part): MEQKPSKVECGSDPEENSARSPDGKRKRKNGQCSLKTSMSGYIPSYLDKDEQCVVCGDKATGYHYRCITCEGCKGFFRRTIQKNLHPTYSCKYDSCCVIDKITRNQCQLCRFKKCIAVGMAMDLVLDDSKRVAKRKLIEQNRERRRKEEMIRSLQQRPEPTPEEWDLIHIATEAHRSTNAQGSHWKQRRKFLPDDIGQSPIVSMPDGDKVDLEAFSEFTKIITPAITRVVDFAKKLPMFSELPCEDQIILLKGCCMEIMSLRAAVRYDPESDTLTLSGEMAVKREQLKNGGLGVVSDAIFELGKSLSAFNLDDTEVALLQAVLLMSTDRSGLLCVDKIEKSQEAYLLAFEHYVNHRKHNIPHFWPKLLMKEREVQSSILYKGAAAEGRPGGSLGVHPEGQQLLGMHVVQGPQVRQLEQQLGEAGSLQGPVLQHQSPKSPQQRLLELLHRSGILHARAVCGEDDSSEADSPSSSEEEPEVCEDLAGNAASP
# How it was run: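 Reporter transcripts from the human TRa-Gal4 TRANS unit quantified by RT-PCR, fluorescent labeling and capillary electrophoresis after 24 hours of chemical exposure in transfected HepG2 cells; medium contains 3 nM 6-alpha-fluorotestosterone. Positive direction fit against DMSO.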
# [8] = molecular target: zebrafish Thyroid Hormone Receptor alpha (TRa), thraa (gene 30670) (UniProt Q98867); test: ATG_zfTRa_XSP1: Attagene TRANS-FACTORIAL Multi-Species (XSP1) HepG2 Assay for zebrafish Thyroid Hormone Receptor alpha (TRa) (AID 2283807)
# Sequence of zebrafish Thyroid Hormone Receptor alpha (TRa), thraa (gene 30670) (Q98867 whole entry, looked up, the tested form may be a part): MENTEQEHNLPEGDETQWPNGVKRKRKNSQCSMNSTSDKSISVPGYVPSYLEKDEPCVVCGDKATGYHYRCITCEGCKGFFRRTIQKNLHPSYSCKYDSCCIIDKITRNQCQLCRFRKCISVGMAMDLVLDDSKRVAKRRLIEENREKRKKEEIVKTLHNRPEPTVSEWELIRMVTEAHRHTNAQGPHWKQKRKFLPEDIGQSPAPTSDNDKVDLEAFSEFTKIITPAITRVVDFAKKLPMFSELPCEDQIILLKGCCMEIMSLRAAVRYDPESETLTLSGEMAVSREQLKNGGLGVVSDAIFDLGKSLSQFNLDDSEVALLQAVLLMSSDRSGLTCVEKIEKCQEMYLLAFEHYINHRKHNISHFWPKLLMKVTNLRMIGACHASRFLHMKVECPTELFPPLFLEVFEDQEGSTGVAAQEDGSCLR
# How it was run: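 Reporter transcripts driven by a chimeric zebrafish TRa–Gal4 protein were measured by RT-PCR with fluorescent labelling and capillary electrophoresis. These came from transiently transfected HepG2 cells after 24 h chemical exposure, with 3 nM 6-alpha-fluorotestosterone added; baseline was DMSO.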
# [9] = molecular target: human Thyroid hormone Receptor beta (TRb), THRB (gene 7068) (UniProt P10828); test: ATG_hTRb_XSP1: Attagene TRANS-FACTORIAL Multi-Species (XSP1) HepG2 Assay for human Thyroid hormone Receptor beta (TRb) (AID 2283808)
# Sequence of human Thyroid hormone Receptor beta (TRb), THRB (gene 7068) (P10828 whole entry, looked up, the tested form may be a part): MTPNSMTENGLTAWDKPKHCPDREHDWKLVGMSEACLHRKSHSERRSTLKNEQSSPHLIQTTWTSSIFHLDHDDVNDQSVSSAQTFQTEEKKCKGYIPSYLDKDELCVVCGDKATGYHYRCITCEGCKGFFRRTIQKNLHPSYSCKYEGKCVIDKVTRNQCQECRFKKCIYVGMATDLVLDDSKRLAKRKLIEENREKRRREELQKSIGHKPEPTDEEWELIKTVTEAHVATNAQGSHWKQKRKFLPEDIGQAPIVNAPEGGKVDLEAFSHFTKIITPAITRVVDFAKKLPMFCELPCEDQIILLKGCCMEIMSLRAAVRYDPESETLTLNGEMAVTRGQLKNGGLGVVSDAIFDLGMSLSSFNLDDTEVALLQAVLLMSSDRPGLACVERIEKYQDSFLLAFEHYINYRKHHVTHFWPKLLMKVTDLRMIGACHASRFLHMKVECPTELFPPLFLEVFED
# How it was run: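 Readout is reporter mRNA induction measured by RT-PCR, fluorescent labelling and capillary electrophoresis, fitted upward relative to DMSO. Transiently transfected human HepG2 cells expressing NR-Gal4 chimeras were dosed for 24 h, medium containing 3 nM 6-alpha-fluorotestosterone.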
# [10] = ATG_XTT_Cytotoxicity_XSP1: Cytotoxicity Assessment in the Attagene TRANS-FACTORIAL Multi-Species (XSP1) HepG2 Assay (AID 2283810)
# How it was run: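 XTT viability readout taken at 24 hours post-dosing in HepG2 liver cells co-treated with 3 nM 6-alpha-fluorotestosterone. Signal loss relative to DMSO controls reflects cytotoxicity.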
smiles,measurement,setting,value
O=c1c(O)c(-c2ccc(O)cc2)oc2cc(O)cc(O)c12,outcome,[1],inactive
same,AC50,[2],2.27 µM (active) and 1.08 µM (active)
same,AC50,[3],3.01 µM (active) and 1.32 µM (active)
Oc1ccc2cc(SSc3ccc4cc(O)ccc4c3)ccc2c1,outcome,[1],inactive
same,AC50,[2],1.07 µM (active)
same,outcome,[2],inactive
same,outcome,[3],inactive
Cc1cc(=O)oc2cc(N(C)C)ccc12,outcome,[1],inactive
same,AC50,[2],49.9 µM (active)
same,outcome,[2],inactive
same,outcome,[4],inactive
same,outcome,[5],inactive
Clc1ccc(C(c2ccccc2Cl)C(Cl)Cl)cc1 (stereo not given),outcome,[1],inactive
same,AC50,[2],1.29 µM (active) and 8.5 µM (active)
same,AC50,[4],3.01 µM (active) and 5.58 µM (active)
OCc1cccc(Oc2ccccc2)c1,outcome,[1],inactive
same,AC50,[2],17.1 µM (active) and 11.5 µM (active)
same,AC50,[4],26.9 µM (active) and 8.78 µM (active)
same,outcome,[5],inactive
CCCCC(CC)COC(=O)c1ccc(O)cc1 (stereo not given),outcome,[6],inactive
same,outcome,[7],inactive
same,outcome,[8],inactive
same,outcome,[9],inactive
same,AC50,[10],63.8 µM (active)
same,AC50,[2],25.3 µM (active)
same,outcome,[5],inactive
same,AC50,[3],53.2 µM (active)
BrCc1cccc(Oc2ccccc2)c1,outcome,[1],inactive
same,AC50,[2],15.9 µM (active) and 18.2 µM (active)
same,AC50,[4],21.3 µM (active) and 7.91 µM (active)
